Laboratory results reported in the supplement of paper PMC10849652.
Of roughly 8,800 targets only a part is listed; those with a hit were picked by preference. About 0.5% of all pairs of compound and target were hits. Values without a mark were called inactive.

How the values were obtained:
Assay in all cases: log2 fold change, soluble protein after heating vs DMSO (PISA); higher = thermal stabilisation; K562 lysate, 10 uM; active = over 0.2 and 3.5 SD of the protein, either way, in both replicates (recomputed)
alvocidib = compound: CN1CC[C@H](c2c(O)cc(O)c3c(=O)cc(-c4ccccc4Cl)oc23)[C@H](O)C1 [alvocidib]
Method in brief: (§1)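 K562 pellets were dounce-homogenised in PBS pH 7.4 with 1 mM MgCl2, and the crude extract at 1 mg/mL protein was treated with 10 μM compound for 30 min. Aliquots were heated for 3 min across 48°C-58°C, pooled, and brought to 0.5% NP-40 at 4°C; soluble protein was the supernatant after 21,000xg for 90 min. Soluble protein was quantified by TMTpro 16plex LC-MS/MS with channel sums equalised, and reported as log2 fold change in thermal stability against DMSO controls, with values from duplicates.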

Tubastatin A = compound: CN1CCc2c(c3ccccc3n2Cc2ccc(C(=O)NO)cc2)C1 [Tubastatin A]
Method in brief: as §1

[1] = compound: CNC(=O)C1=CC=CC=C1NC2=NC(=NC=C2Cl)NC3=C(C=C(C=C3)N4CCOCC4)OC
Method in brief: as §1

defactinib = compound: CNC(=O)c1ccc(Nc2ncc(C(F)(F)F)c(NCc3nccnc3N(C)S(C)(=O)=O)n2)cc1 [defactinib]
Method in brief: as §1

[2] = compound: CNc1nc(-c2ccc3c(N)n[nH]c3c2)cc(N2C[C@@H](C(=O)NC3CCCCC3)CC[C@H]2C)n1
Method in brief: as §1

encorafenib = compound: COC(=O)N[C@@H](C)CNc1nccc(-c2cn(C(C)C)nc2-c2cc(Cl)cc(NS(C)(=O)=O)c2F)n1 [encorafenib]
Method in brief: as §1

[3] = compound: COC(=O)[C@H](CCSC)NC(=O)C1=C(C=C(C=C1)NC[C@H](CS)N)C2=CC=CC=C2
Method in brief: as §1

alisertib = compound: COc1cc(Nc2ncc3c(n2)-c2ccc(Cl)cc2C(c2c(F)cccc2OC)=NC3)ccc1C(=O)O [alisertib]
Method in brief: as §1

[4] = compound: COc1cc2nc(-c3cc(F)ccc3O)nc(N[C@@H]3CNC[C@H]3C(C)(C)O)c2cc1OC
Method in brief: as §1

gefitinib = compound: COc1cc2ncnc(Nc3ccc(F)c(Cl)c3)c2cc1OCCCN1CCOCC1 [gefitinib]
Method in brief: as §1

lapatinib = compound: CS(=O)(=O)CCNCc1ccc(-c2ccc3ncnc(Nc4ccc(OCc5cccc(F)c5)c(Cl)c4)c3c2)o1 [lapatinib]
Method in brief: as §1

crizotinib = compound: C[C@@H](Oc1cc(-c2cnn(C3CCNCC3)c2)cnc1N)c1c(Cl)ccc(F)c1Cl [crizotinib]
Method in brief: as §1

[5] = compound: C[C@H](C1=CC=C(C=C1)C(=O)NC2=C3C=CNC3=NC=C2)N
Method in brief: as §1

duvelisib = compound: C[C@H](Nc1ncnc2nc[nH]c12)c1cc2cccc(Cl)c2c(=O)n1-c1ccccc1 [duvelisib]
Method in brief: as §1

gandotinib = compound: Cc1cc(Nc2cc(CN3CCOCC3)c3nc(C)c(Cc4ccc(Cl)cc4F)n3n2)n[nH]1 [gandotinib]
Method in brief: as §1

tozasertib = compound: Cc1cc(Nc2cc(N3CCN(C)CC3)nc(Sc3ccc(NC(=O)C4CC4)cc3)n2)n[nH]1 [tozasertib]
Method in brief: as §1

doramapimod = compound: Cc1ccc(-n2nc(C(C)(C)C)cc2NC(=O)Nc2ccc(OCCN3CCOCC3)c3ccccc23)cc1 [doramapimod]
Method in brief: as §1

[6] = compound: Cc1cccc(CC(=O)N2CCc3c2ccc(-c2cn(C)c4ncnc(N)c24)c3F)n1
Method in brief: as §1

pictilisib = compound: CS(=O)(=O)N1CCN(Cc2cc3nc(-c4cccc5[nH]ncc45)nc(N4CCOCC4)c3s2)CC1 [pictilisib]
Method in brief: as §1

bafetinib = compound: Cc1ccc(NC(=O)c2ccc(CN3CC[C@H](N(C)C)C3)c(C(F)(F)F)c2)cc1Nc1nccc(-c2cncnc2)n1 [bafetinib]
Method in brief: as §1

Chain of UniProt Q96KA5 (Q96KA5 whole entry, looked up): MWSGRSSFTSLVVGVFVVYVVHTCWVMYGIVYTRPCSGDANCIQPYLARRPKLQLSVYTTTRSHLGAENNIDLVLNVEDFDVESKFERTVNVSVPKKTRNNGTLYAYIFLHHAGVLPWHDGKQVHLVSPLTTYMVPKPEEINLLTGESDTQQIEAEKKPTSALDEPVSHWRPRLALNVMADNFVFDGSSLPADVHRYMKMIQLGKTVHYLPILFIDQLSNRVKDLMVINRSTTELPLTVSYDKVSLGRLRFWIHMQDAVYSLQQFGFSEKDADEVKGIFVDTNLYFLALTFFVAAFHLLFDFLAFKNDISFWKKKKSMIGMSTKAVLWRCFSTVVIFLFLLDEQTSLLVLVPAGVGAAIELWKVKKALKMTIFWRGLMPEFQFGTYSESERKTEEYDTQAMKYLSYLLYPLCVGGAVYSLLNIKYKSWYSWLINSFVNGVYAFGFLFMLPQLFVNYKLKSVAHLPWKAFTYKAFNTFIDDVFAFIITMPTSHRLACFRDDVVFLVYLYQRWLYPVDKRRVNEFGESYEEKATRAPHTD
Chain of UniProt Q6P3W2 (Q6P3W2 whole entry, looked up): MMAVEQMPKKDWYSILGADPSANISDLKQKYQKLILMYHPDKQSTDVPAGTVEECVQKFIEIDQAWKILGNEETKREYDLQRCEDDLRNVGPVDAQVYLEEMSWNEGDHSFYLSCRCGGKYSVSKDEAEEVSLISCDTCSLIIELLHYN
Chain of UniProt Q16850 (Q16850 whole entry, looked up): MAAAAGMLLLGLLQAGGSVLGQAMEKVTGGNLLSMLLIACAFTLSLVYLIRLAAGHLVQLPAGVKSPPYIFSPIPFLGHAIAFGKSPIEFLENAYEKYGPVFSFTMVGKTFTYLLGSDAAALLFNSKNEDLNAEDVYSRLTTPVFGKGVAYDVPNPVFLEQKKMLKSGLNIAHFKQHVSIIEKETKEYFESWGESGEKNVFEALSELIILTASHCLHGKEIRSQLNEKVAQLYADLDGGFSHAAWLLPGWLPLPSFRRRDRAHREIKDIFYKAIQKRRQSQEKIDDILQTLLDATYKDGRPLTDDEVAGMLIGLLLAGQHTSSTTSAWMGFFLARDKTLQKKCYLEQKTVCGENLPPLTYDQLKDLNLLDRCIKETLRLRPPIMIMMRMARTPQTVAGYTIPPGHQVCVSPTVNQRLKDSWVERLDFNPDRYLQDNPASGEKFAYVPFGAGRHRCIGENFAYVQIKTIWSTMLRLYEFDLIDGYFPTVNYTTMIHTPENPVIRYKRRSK
Chain of UniProt G9CGD6 (G9CGD6 whole entry, looked up): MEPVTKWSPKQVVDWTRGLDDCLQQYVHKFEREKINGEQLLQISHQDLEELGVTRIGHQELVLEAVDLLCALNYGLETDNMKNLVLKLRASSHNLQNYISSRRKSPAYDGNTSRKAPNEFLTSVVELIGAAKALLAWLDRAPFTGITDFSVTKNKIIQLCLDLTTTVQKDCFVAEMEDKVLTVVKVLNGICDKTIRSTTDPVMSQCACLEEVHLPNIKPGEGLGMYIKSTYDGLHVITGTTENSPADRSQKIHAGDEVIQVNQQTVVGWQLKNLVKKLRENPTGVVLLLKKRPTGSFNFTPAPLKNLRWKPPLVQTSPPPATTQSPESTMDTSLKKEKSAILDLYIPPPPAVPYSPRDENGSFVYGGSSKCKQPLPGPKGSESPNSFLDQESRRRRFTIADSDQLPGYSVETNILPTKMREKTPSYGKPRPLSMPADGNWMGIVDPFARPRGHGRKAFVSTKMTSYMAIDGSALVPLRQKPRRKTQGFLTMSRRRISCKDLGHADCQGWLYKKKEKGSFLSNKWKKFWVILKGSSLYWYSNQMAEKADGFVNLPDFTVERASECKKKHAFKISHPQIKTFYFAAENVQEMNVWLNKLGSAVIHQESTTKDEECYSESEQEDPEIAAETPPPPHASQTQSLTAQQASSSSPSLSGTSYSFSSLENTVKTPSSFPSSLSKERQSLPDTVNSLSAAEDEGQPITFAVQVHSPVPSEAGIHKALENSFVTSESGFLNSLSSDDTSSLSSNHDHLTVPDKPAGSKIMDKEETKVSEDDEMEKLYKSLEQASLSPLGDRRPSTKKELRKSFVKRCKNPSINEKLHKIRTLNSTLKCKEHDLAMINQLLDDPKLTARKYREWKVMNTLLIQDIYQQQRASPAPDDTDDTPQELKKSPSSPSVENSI
Chain of UniProt P24311 (P24311 whole entry, looked up): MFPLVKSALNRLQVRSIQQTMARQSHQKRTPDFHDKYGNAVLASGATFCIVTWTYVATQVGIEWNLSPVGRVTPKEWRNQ

| Target | log2 fold change (alvocidib) | log2 fold change (Tubastatin A) | log2 fold change [1] | log2 fold change (defactinib) | log2 fold change [2] | log2 fold change (encorafenib) | log2 fold change [3] | log2 fold change (alisertib) | log2 fold change [4] | log2 fold change (gefitinib) | log2 fold change (lapatinib) | log2 fold change (crizotinib) | log2 fold change [5] | log2 fold change (duvelisib) | log2 fold change (gandotinib) | log2 fold change (tozasertib) | log2 fold change (doramapimod) | log2 fold change [6] | log2 fold change (pictilisib) | log2 fold change (bafetinib) |
| --- | --- | --- | --- | --- | --- | --- | --- | --- | --- | --- | --- | --- | --- | --- | --- | --- | --- | --- | --- | --- |
| COX7B (UniProt P24311) | 0.013 | 0.02 | 0.112 | 0.042 | -0.014 | -0.022 | 0.315 (active) | 0.028 | 0.018 | -0.139 | -0.002 | 0.058 | 0.025 | 0.005 | 0.01 | 0.035 | 0.035 | 0.099 |  |  |
| CNK3/IPCEF1 isoform 2 (UniProt G9CGD6) | -0.483 | -0.048 | -0.012 | -0.082 | -0.007 | 0.041 | -0.062 |  |  |  |  |  | -1.84 (active) | 0.129 | 0.326 | 0.105 |  | 0.4 |  |  |
| CYP51A1 (UniProt Q16850) | -0.017 | 0.007 | 0.005 | -0.001 | 0.023 | -0.019 | 0.09 | 0.019 | 0.053 | 0 | 0.105 | 0.023 | -0.036 | -0.065 | 0.447 (active) | 0 | 0.089 | 0.045 | 0.024 | 0.385 (active) |
| DNAJC24 (UniProt Q6P3W2) | 0.079 | 0.001 | -0.017 | 0.009 | -0.088 | 0.037 | -0.027 | -0.017 | -0.006 | -0.038 | 0.006 | 0.074 | 0.152 | -0.025 | -0.162 | 0.073 | 0.042 | -0.134 |  |  |
| CLPTM1L (UniProt Q96KA5) | 0.001 | -0.064 | -0.131 | 0.015 | -0.204 | 0.021 | -0.029 | 0.054 | -0.097 | 0.011 | -0.095 | -0.021 | -0.092 | -0.049 | -0.233 (active) | 0.004 | -0.098 | 0.137 |  | -0.064 |
